Data published in PMC10163288.
Only a sample is shown. The hit rate among all sequences tested is not known here. A number with no mark means an inactive call.

B1: il10ra_site1_sap_16_mot_HHH_b1_06789_af2_000000041_0001_1_20_H_._HHH_b2_05269_af2_0001_0000200010_0000002_0_0001 (protein)
chain: SSSSDVEEELRELLKELEELVEEGDEEKFLRVAMEALHLAFQARDEEVLQLLWELAKELASSSSS
B2: il10ra_site1_normal_mot_HHH_b2_02693_af2_000000213_0001_19_35_H_._HHH_b2_04275_0001_0000300016_0000001_0_af2pred_0001 (protein)
chain: SSSSSSEESEELLEQLEEALRRGDEELIARLVLEIARLAEELNDKELVEELLRLLVEHQSSSSSS
B3: il10ra_site1_normal_mot_8756ee2cf497b5429c717dfc0c0bcfd6_0001_000000186_0001_1_13_H_._HHH_b2_00624_0001_0000300028_0000001_0_af2pred_0001 (protein)
chain: SSSSSEEAEELYRLLREAAELHWEGNPEEARELLEEAEELAKEAGNLNALAVIRFLLEVAGSSSS
B4: il10ra_site1_normal_mot_HHH_b2_00943_af2_000000149_0001_1_17_H_._d3c612d18aab0e0945b39b51a1e20ad4_0001_1_af2_0001_0000500040_0000001_0_af2pred_0001 (protein)
chain: SAEEVLQRQVERDPDDASALHLLLLVLAAKEGDPELVQLLRRANELSREGNPEEAREILQEAIER
B5: il10ra_site1_sap_27_mot_104c758fc23488854646035ccb2100c6_0001_000000282_0001_15_29_H_._5a9d7fc92c57439179869c3e1d567c11_0001_0001_0000100005_0000001_0_0001_af2p … (protein)
chain: SSSSSPLEKKLEATTKYLKFCLSHNDLEGIKSGLIALKQLGDESGNEEAKKVAAEVEEKLKSSSS
B6: il10ra_site1_normal_mot_HHH_b1_01779_000000096_0001_43_57_H_._HHH_b2_08219_0001_0000100005_0000001_0_af2pred_0001 (protein)
chain: SSSSNKEEAERSVRLLLELAKRLEDPERARAALRDARRTAEYVNDPELEELVEEVEREVLSSSSS
B7: il10ra_site1_sap_19_mot_HHH_b2_02053_af2_000000006_0001_3_19_H_._HHH_b1_07370_0001_0000100001_0000002_0_0001 (protein)
chain: SSSSSDEEVEELLKEAEELAEEGNPEEAAKVLLEAVRLAIQAGDEEALQKVWEVVKELAKSSSSS
B8: il10ra_site1_sap_23_mot_HHH_b2_03708_000000000_0001_1_18_H_._HHH_b1_08343_0001_0000300038_0000001_0_0001 (protein)
chain: SSSSDLEKEIFHLLIEAYHLLQRGDEEEARELLEEAKELAEELNDPALLRAVEVLLAKLDSSSSS
B9: il10ra_site1_sap_14_mot_HHH_b2_05343_000000235_0001_19_35_H_._HHH_b2_05666_0001_0000600037_0000001_0_0001 (protein)
chain: SSSSDQEFYKAVEEAIEKAIKLEKNGNPEEAERLLEEILEKAEELGNWAARWSIRHLLELLSSSS
B10: il10ra_site1_sap_19_mot_HHH_b2_05984_000000071_0001_38_52_H_._919c246ba0fc10ef4578bdc7f1052ff8_0001_0001_0000100004_0000001_0_0001 (protein)
chain: NELEEELEELVERGDEEKVAELAVKVAKEKGSFSPEQLEALRRFIEALFRDNKKVAEHLARLVID
B11: il10ra_site1_normal_mot_HHH_b2_07579_000000275_0001_1_19_H_._HHH_b1_01139_af2_0001_0000300023_0000001_0_af2pred_0001 (protein)
chain: SSSSSEEKRKVLELLRKALEIEDKEEAEKVVEEAVRLAEELNDPLAAKLAEMLLEQLEKGSSSSS
B12: il10ra_site1_sap_25_mot_HHH_b2_07388_000000275_0001_18_35_H_._7abaf38a3307e851c9e6880adce6b300_0001_1_0001_0000100003_0000001_0_0001_af2pred_0001 (protein)
chain: SSSSDEEEEEVEKLLEELEKLLERGDREEVFRLFREAARIIAELRDEEAFRRLQELLKRLFSSSS
B13: il10ra_site1_normal_mot_HHH_b2_00345_af2_000000013_0001_42_56_H_._HHH_b2_01857_0001_0000400035_0000002_0 (protein)
chain: SSSSSDEEEEEVEELLEEAKHIEDHEKRIEILLEATHLALRAQDPELVQLVWEVFHRLIRSSSSS
B14: il10ra_site1_normal_mot_HHH_b1_02062_000000185_0001_1_20_H_._HHH_b1_08089_0001_0000100003_0000001_0_af2pred_0001 (protein)
chain: SSSSDVEERVEELFEEVEELLRQGDVEEAFKVSREMIELASENQDDEAAELAREASRLFARSSSS
B15: il10ra_site1_normal_mot_HHH_b1_00999_000000080_0001_41_55_H_._HHH_b2_01363_af2_0001_0000100001_0000002_0 (protein)
chain: SSSSSSEEVEEEVERLLEEAKEIEDPEEAMRVLLEALQIALRNNNKELLQLVWRIIKELGSSSSS
B16: il10ra_site1_normal_mot_HHH_b2_03220_af2_000000223_0001_23_40_H_._HHH_b1_01843_af2_0001_0000200015_0000002_0 (protein)
chain: SSSSSSSEAEEVWRLLREALHIDDEEEVQELLEEAKRLAEELNSEVLRIVIEFLERDLSSSSSSS
B17: il10ra_site1_sap_13_mot_HHH_b2_04993_000000082_0001_43_55_H_._0a28df53656836c8faf163f96bad2529_0001_1_af2_0001_0000100004_0000002_0_0001_af2pred_0001 (protein)
chain: SSSSDEEEERLEELLEEVEELLRQGDPEEAARLLFEVAKLAAELNDDEILKLVQELVHLLFSSSS
B18: il10ra_site1_normal_mot_HHH_b2_00475_000000107_0001_44_57_H_._HHH_b1_04904_0002_0000200015_0000002_0 (protein)
chain: SSSSDIIEVLYRLQHAVAKGDEEEIEELLEELEELLKKASEEERKYIEILLHFARAQLELLSSSS
B19: il10ra_site1_normal_mot_HHH_b2_02337_000000026_0001_38_52_H_._HHH_b1_01890_af2_0001_0000100004_0000001_1 (protein)
chain: SSSSDEEEKAEELIREAEELAENGNPEEAARVAQEALRLILELGDEEALQLLWEAVRRLARSSSS
B20: il10ra_site1_sap_21_mot_HHH_b1_06914_000000280_0001_1_18_H_._HHH_b2_08153_0001_0000400035_0000001_0_0001 (protein)
chain: SSSSSREELREEVEEVIEELEEKNDTKLLHRLMELYKRAAELGDEELVREIFEVLLRIVQKSSSS
B21: il10ra_site1_normal_mot_HHH_b1_01821_000000158_0001_23_39_H_._HHH_b1_01350_af2_0001_0000300008_0000001_0 (protein)
chain: SSSSSSDEEREEAEELLEEAKHVEDPERFIELILEAVRLALRSGDEELLQEIWELFKRKSSSSSS

Each binder was assayed against il10ra, Q13651 (assay: yeast display titration).
il10ra, Q13651, sequence (Q13651 whole entry): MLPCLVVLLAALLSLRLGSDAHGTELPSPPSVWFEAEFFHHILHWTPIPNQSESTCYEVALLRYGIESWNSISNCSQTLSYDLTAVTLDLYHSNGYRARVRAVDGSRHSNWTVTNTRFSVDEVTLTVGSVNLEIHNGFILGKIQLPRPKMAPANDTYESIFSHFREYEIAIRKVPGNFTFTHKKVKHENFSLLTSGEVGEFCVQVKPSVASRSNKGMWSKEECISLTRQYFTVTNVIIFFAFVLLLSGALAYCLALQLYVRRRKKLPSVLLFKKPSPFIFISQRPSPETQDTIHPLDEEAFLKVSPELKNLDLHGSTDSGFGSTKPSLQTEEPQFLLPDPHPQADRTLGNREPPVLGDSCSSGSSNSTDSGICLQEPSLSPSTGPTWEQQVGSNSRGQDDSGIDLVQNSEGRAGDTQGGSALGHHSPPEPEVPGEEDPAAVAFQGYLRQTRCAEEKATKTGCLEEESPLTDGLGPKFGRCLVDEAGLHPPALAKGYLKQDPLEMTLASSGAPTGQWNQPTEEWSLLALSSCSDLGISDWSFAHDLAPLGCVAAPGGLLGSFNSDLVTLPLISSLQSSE
For B1, the “apparent Kd” value was “no binding seen”. In the case of B2, the “apparent Kd” value is reported as “no binding seen”. For B3, the “apparent Kd” value was “no binding seen”. B4 was tested, and the “apparent Kd” value was “no binding seen”. B5 was tested, and the “apparent Kd” value was “no binding seen”. For B6, the “apparent Kd” value was “no binding seen”. In the case of B7, the “apparent Kd” value is reported as “no binding seen”. In the case of B8, the “apparent Kd” value is reported as “no binding seen”. With B9 the “apparent Kd” value was “no binding seen”. With B10 the “apparent Kd” value was “no binding seen”. In the case of B11, the “apparent Kd” value is reported as “no binding seen”. B12 was tested, and the “apparent Kd” value was “no binding seen”. In the case of B13, the “apparent Kd” value is reported as “no binding seen”. In the case of B14, the “apparent Kd” value is reported as “no binding seen”. With B15 the “apparent Kd” value was “no binding seen”. For B16, the “apparent Kd” value was “no binding seen”. With B17 the “apparent Kd” value was “no binding seen”. For B18, the “apparent Kd” value was “no binding seen”. With B19 the “apparent Kd” value was “no binding seen”. With B20 the “apparent Kd” value was “no binding seen”. For B21, the “apparent Kd” value was “no binding seen”.
